According to PubChem BioAssay (EPA / NIEHS):
Calls of active or inactive are those of the source. How the source made its calls: active means hit-call score of the fitted dose curve at least 0.9, where 1 is the maximum; inactive means score below 0.9.

Experiments:
[1] = ATG_CRE_CIS: Attagene CIS-FACTORIAL HepG2 Assay for human cAMP Responsive Element (CRE) binding protein 3 (AID 2282926); details: HepG2 CRE cis-reporter, Attagene multiplexed mRNA; actives raise or lower the signal
Outline: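 Cells carrying cis-regulated reporter constructs respond through their own endogenous factors. After 24 h treatment, RNA is reverse-transcribed, amplified, labelled and sized by capillary electrophoresis; up- and down-regulation are both scored against vehicle.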

[2] = ATG_DR4_LXR_CIS: Attagene CIS-FACTORIAL HepG2 Assay for human Liver X Receptor (LXR), DR4 submotif (AID 2282929); details: HepG2 Attagene DR4 cis-reporter, mRNA transcription; actives raise or lower the signal
Outline: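 Readout: reporter transcript fluorescence after RT-PCR and capillary electrophoresis, fitted bidirectionally against DMSO controls. Human HepG2 liver cells carried transiently transfected multiplexed reporter constructs; endogenous transcription factor activity measured 24 h post-dosing.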

[3] = ATG_AP_1_CIS: Attagene CIS-FACTORIAL HepG2 Assay for human Activator Protein 1 (AP-1) (AID 2282931); details: HepG2 Attagene cis-factorial AP-1 reporter mRNA; actives raise or lower the signal
Outline: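 Reporter transcripts were measured 24 h after dosing by RT-PCR and capillary electrophoresis of fluorescent fragments. Cells: HepG2 carrying transfected cis-regulated reporter constructs reading endogenous factor activity. Gain or loss fitted against DMSO.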

[4] = ATG_AP_2_CIS: Attagene CIS-FACTORIAL HepG2 Assay for human Activator Protein 2 (AP-2) (AID 2282932); details: HepG2 AP-2 cis-reporter, Attagene transcription factor profiling; actives raise or lower the signal
Outline: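 Assay in transfected HepG2 with promoter-regulated reporters, 24 h incubation after dosing. Signal is reporter mRNA fluorescence (RT-PCR, capillary electrophoresis), analysed for both increases and decreases relative to DMSO controls.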

[5] = target: Transcription factor E2F1 (Homo sapiens) (UniProt Q01094); experiment: ATG_E2F_CIS: Attagene CIS-FACTORIAL HepG2 Assay for human E2F Transcription Factor 1 (AID 2282935); details: HepG2 Attagene cis-reporter, E2F reporter RNA transcripts; actives raise or lower the signal
Outline: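 In this cis-factorial format, endogenous factor activity drives transfected reporters in HepG2; transcripts collected at 24 h are quantified by fluorescence after RT-PCR and capillary separation.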

[6] = ATG_M_61_CIS: Attagene CIS-FACTORIAL HepG2 Assay for M61 Transcription Factor (Internal Marker) (AID 2282937); details: HepG2 Attagene CIS-FACTORIAL M61 internal marker reporter; actives raise or lower the signal
Outline: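 Readout: fluorescent reporter mRNA fragments resolved by capillary electrophoresis after RT-PCR. Transiently transfected human HepG2 cells carried MRTU constructs reporting endogenous TF activity; 24 h chemical exposure; gain or loss of signal fitted relative to DMSO.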

[7] = ATG_EGR_CIS: Attagene CIS-FACTORIAL HepG2 Assay for human Early Growth Response 1 (EGR1) (AID 2282938); details: HepG2 Attagene CIS-FACTORIAL EGR reporter mRNA; actives raise or lower the signal
Outline: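 Read-out: fluorescent reporter-mRNA fragments resolved by capillary electrophoresis after RT-PCR, 24 h post-dose in transiently transfected HepG2. Endogenous transcription-factor activity reported via cis-element-regulated reporter units; gain or loss fitted relative to DMSO.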

[8] = ATG_M_19_CIS: Attagene CIS-FACTORIAL HepG2 Assay for M19 Transcription Factor (Internal Marker) (AID 2282939); details: HepG2 Attagene CIS-FACTORIAL M19 internal marker reporter; actives raise or lower the signal
Outline: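 HepG2 cells transiently transfected with cis-regulated multiple reporter transcription units were dosed for 24 h; reporter mRNA was quantified by RT-PCR, 6-FAM primer-extension labelling, HpaI digestion and capillary electrophoresis, with bidirectional fitting against DMSO baseline.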

[9] = ATG_Ets_CIS: Attagene CIS-FACTORIAL HepG2 Assay for human Erythroblast Transformation Specific (ETS) (AID 2282941); details: HepG2 ETS cis-reporter transcription, actives raise or lower the signal
Outline: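 Endogenous transcription factor activity read as reporter mRNA via RT-PCR and capillary electrophoresis, with gain or loss fitted bidirectionally against DMSO. Human HepG2 liver cells, transiently transfected CIS reporter constructs, 24 h exposure.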

[10] = target: Hepatocyte nuclear factor 3-beta (Homo sapiens) (UniProt Q9Y261); experiment: ATG_FoxA2_CIS: Attagene CIS-FACTORIAL HepG2 Assay for human Forkhead box A2 (FOXA2) (AID 2282942); details: HepG2 cis-reporter transcription factor activity, 24 h; actives raise or lower the signal
Outline: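 Readout: fluorescent reporter transcripts resolved by capillary electrophoresis after RT-PCR. Transiently transfected HepG2, 24 h compound exposure, endogenous TF activity at cis promoter elements. Gain or loss of signal fitted relative to DMSO.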

[11] = ATG_GATA_CIS: Attagene CIS-FACTORIAL HepG2 Assay for human GATA Binding Protein (AID 2282944); details: HepG2 GATA cis-element reporter, Attagene multiplex mRNA; actives raise or lower the signal
Outline: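 HepG2 cells transiently transfected with multiplexed cis-element reporter units reflecting endogenous transcription factor activity; reporter mRNA measured after 24 h dosing by RT-PCR, 6-FAM labeling, HpaI digestion and capillary electrophoresis. Bidirectional fitting versus DMSO baseline.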

[12] = ATG_GLI_CIS: Attagene CIS-FACTORIAL HepG2 Assay for human Zinc Finger Protein GLI1 (AID 2282945); details: HepG2, Attagene cis-factorial reporter mRNA, GLI element; actives raise or lower the signal
Outline: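 HepG2 cells transiently transfected with cis-promoter multiplexed reporter units report endogenous transcription factor activity. After 24 h chemical exposure, reporter mRNA was quantified by RT-PCR, 6-FAM labelling, HpaI digestion and capillary electrophoresis, with bidirectional fitting against DMSO.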

[13] = ATG_ISRE_CIS: Attagene CIS-FACTORIAL HepG2 Assay for human Interferon Regulatory Factor 1 (IRF1) binding to an Interferon-Stimulated Response Element (ISRE) (AID 2282948); details: HepG2 ISRE cis-reporter (Attagene), mRNA transcription readout; actives raise or lower the signal
Outline: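 Endogenous transcription factor activity read as reporter transcript abundance via RT-PCR and capillary electrophoresis. HepG2 cells transiently transfected, 24 h chemical exposure. Gain or loss fitted against DMSO baseline.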

[14] = ATG_M_32_CIS: Attagene CIS-FACTORIAL HepG2 Assay for M32 Transcription Factor (Internal Marker) (AID 2282949); details: HepG2 Attagene cis-factorial M32 reporter, mRNA; actives raise or lower the signal;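 further: background control marker of the multiplexed CIS panel rather than a real target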
Outline: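 Using DMSO as baseline, bidirectional curve fits were applied to reporter mRNA signals. These came from transiently transfected HepG2 cells exposed for 24 h, with RNA analysed by RT-PCR, FAM primer extension, HpaI digestion and CE.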

[15] = ATG_M_06_CIS: Attagene CIS-FACTORIAL HepG2 Assay for M06 Transcription Factor (Internal Marker) (AID 2282950); details: HepG2 Attagene CIS-FACTORIAL M06 internal marker reporter; actives raise or lower the signal
Outline: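 HepG2 cells transiently transfected with cis-regulated multiple reporter transcription units were exposed to chemical for 24 h; reporter mRNA was quantified by RT-PCR, 6-FAM primer labelling, HpaI digestion and capillary electrophoresis, fitted bidirectionally against DMSO.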

[16] = ATG_MRE_CIS: Attagene CIS-FACTORIAL HepG2 Assay for human Metal Responsive Element (MRE) (AID 2282954); details: HepG2 MRE cis-reporter transcription, Attagene multiplex; actives raise or lower the signal
Outline: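 Readout: capillary electrophoresis of 6-FAM-labelled, HpaI-digested RT-PCR reporter products. System: HepG2 cells carrying transient multiplexed cis reporters, dosed 24 h. Analysis: bidirectional fit, DMSO baseline.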

[17] = target: Paired box protein Pax-6 (Homo sapiens) (UniProt P26367); experiment: ATG_Pax6_CIS: Attagene CIS-FACTORIAL HepG2 Assay for human Paired Box 6 (PAX6) (AID 2282956); details: HepG2 CIS-FACTORIAL PAX6 reporter transcription, RNA readout; actives raise or lower the signal
Outline: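 Read-out is reporter transcript level, measured by RT-PCR with fluorescent primer extension and capillary electrophoresis after 24 h dosing of transfected HepG2 cells. Activity in either direction fitted relative to DMSO control.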

[18] = ATG_PXRE_CIS: Attagene CIS-FACTORIAL HepG2 Assay for human Pregnane X Receptor Element (PXRE) (AID 2282957); details: HepG2 Attagene CIS-FACTORIAL PXRE reporter, mRNA; actives raise or lower the signal
Outline: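 Endogenous transcription factor activity in HepG2 was gauged through induction of reporter mRNA driven by a cis-regulating promoter element, sampled 24 h post-treatment. Activity was fitted in both directions against DMSO negative control.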

[19] = target: Transcription factor Sp1 (Homo sapiens) (UniProt P08047); experiment: ATG_Sp1_CIS: Attagene CIS-FACTORIAL HepG2 Assay for human Specificity Protein 1 (Sp1) (AID 2282961); details: HepG2 Sp1 cis-reporter transcription, actives raise or lower the signal
Outline: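 Read-out: fluorescence of 6-FAM-labeled, HpaI-digested RT-PCR products separated by capillary electrophoresis. HepG2 cells carried transfected cis-element reporter units and were exposed to chemicals for 24 h; gain or loss of signal fitted relative to DMSO.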

[20] = target: Signal transducer and activator of transcription 3 (Homo sapiens) (UniProt P40763); experiment: ATG_STAT3_CIS: Attagene CIS-FACTORIAL HepG2 Assay for human Signal Transducer and Activator of Transcription 3 (STAT3) (AID 2282963); details: HepG2, Attagene cis-factorial STAT3 reporter transcription; actives raise or lower the signal
Outline: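 Uses human liver HepG2 transiently carrying cis-regulated reporter transcription units. Following 24 h dosing, reporter mRNA induction was detected by RT-PCR and capillary electrophoresis, analysed bidirectionally versus DMSO.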

Measured: AC50

Sequence of Hepatocyte nuclear factor 3-beta (Homo sapiens) (Q9Y261 whole entry, looked up): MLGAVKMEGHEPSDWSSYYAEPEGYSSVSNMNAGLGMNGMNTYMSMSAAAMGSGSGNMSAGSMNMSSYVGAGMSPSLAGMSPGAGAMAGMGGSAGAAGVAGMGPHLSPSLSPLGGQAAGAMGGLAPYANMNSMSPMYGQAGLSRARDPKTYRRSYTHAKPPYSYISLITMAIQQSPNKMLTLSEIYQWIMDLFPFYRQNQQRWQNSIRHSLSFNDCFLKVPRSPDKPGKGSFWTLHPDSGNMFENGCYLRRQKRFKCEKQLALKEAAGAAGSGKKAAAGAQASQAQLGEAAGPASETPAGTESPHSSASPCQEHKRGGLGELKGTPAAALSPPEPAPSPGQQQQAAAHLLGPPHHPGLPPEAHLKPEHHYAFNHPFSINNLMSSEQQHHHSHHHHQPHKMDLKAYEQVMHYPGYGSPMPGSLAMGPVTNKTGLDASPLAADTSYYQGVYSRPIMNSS
Sequence of Paired box protein Pax-6 (Homo sapiens) (P26367 whole entry, looked up): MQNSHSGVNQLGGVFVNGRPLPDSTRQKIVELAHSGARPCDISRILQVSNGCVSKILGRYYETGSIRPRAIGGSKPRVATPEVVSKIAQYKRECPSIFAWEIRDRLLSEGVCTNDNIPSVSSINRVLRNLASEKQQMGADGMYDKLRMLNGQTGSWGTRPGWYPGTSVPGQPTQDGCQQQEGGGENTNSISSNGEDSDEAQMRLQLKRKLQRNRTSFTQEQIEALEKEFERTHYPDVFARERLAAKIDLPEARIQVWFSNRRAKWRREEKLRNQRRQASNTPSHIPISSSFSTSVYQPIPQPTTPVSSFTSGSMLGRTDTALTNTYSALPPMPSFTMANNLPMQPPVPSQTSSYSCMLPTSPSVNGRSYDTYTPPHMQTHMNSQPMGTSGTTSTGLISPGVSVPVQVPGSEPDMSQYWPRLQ
Sequence of Transcription factor Sp1 (Homo sapiens) (P08047 whole entry, looked up): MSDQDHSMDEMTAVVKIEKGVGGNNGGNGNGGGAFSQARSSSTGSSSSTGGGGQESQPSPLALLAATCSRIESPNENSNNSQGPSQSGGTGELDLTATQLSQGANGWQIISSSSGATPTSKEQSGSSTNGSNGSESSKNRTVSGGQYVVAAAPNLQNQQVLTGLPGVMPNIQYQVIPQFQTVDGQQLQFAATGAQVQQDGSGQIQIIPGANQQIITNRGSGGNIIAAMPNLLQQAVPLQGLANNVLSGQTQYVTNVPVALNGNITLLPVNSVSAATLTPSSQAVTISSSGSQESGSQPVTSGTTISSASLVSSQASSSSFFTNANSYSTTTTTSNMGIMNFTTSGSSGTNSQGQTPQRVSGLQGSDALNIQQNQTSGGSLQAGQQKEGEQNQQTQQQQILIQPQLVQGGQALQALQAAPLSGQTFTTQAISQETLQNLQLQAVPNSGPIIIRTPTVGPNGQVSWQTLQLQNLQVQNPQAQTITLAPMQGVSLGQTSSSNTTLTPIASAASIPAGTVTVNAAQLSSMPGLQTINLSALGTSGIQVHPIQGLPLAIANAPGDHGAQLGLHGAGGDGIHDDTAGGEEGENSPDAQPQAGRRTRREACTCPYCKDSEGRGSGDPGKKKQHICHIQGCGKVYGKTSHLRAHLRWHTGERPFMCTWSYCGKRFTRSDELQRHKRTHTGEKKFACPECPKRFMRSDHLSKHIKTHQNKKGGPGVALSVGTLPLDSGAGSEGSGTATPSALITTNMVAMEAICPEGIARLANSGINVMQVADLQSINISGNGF
Sequence of Transcription factor E2F1 (Homo sapiens) (Q01094 whole entry, looked up): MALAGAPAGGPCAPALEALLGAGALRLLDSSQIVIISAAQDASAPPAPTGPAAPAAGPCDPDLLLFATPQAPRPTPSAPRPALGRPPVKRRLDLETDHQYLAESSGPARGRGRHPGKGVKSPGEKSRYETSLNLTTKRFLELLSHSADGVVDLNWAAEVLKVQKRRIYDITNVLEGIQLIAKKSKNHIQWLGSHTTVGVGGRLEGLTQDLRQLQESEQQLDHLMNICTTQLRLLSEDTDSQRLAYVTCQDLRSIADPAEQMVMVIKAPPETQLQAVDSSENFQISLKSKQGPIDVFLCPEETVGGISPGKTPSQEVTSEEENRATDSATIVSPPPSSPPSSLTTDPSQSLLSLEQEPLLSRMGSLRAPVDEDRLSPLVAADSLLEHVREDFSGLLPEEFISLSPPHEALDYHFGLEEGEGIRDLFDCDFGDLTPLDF
Sequence of Signal transducer and activator of transcription 3 (Homo sapiens) (P40763 whole entry, looked up): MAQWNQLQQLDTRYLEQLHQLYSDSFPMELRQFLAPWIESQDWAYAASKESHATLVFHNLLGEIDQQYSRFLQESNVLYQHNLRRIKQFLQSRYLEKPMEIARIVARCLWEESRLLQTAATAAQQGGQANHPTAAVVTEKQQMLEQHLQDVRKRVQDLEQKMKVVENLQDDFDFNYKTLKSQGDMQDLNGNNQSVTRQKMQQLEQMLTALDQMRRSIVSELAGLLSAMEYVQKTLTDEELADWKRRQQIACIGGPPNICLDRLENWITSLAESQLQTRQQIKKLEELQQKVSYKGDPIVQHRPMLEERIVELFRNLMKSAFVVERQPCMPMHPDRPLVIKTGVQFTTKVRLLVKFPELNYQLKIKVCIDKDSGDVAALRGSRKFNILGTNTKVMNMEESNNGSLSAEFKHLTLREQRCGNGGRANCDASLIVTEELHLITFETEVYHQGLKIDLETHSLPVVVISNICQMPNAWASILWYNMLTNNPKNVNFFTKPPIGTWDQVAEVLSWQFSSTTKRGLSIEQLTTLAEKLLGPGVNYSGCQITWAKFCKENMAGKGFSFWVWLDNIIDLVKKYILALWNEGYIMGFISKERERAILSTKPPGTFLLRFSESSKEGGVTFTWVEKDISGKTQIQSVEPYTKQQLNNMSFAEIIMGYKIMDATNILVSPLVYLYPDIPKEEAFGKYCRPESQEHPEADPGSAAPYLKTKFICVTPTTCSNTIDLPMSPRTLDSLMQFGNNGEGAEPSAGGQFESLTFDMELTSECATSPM

C=CC(=O)OCCCCOC(=O)C=C
active: [2] 52.4 µM | [3] 186 µM | [7] 62.4 µM | [9] 77.3 µM | [13] 54.1 µM | [16] 64 µM | [17] 52.4 µM | [18] 158 µM | [19] 26 µM
inactive: all other assays above

CC(C)CCCCCCCOP(=O)(Oc1ccccc1)Oc1ccccc1
active: [2] 21.6 µM | [3] 33.3 µM | [18] 0.408 µM
inactive: all other assays above

CCC(Br)(CC)C(=O)NC(N)=O
active: [18] 48.5 µM
inactive: all other assays above

Cl/C=C\CCl
inactive: all assays above

O=C(O)C(Br)Br
inactive: all assays above

C=C(Cl)CCl
active: [18] 52 µM
inactive: all other assays above

CC(=O)C=Cc1ccccc1
active: [3] 133 µM | [4] 143 µM | [7] 146 µM | [9] 100 µM | [13] 81.1 µM | [17] 130 µM | [18] 26 µM
inactive: all other assays above

CN(C)C(=O)C(c1ccccc1)c1ccccc1
active: [18] 9.67 µM
inactive: all other assays above

CC(C)(C)C(=O)CCl
active: [2] 55.2 µM | [16] 77.1 µM
inactive: all other assays above

C=CCN(CC=C)C(=O)C(Cl)Cl
active: [18] 43.9 µM
inactive: all other assays above

Nc1ccccc1C(=O)OCCc1ccccc1
active: [10] 14.6 µM | [16] 33.4 µM | [18] 12.3 µM
inactive: all other assays above

[N-]=[N+]=CC(=O)OC[C@H](N)C(=O)O
active: [18] 26 µM
inactive: all other assays above

CCOP(=O)(OCC)OCC
inactive: all assays above
